Assay outcomes deposited in PubChem BioAssay by National Center for Advancing Translational Sciences (NCATS).
The list is not random: actives were taken first. Their share in the collection is about 4.2%.
ClpP mod: qHTS Assay for Activators of ClpP. purified B. subtilis ClpP, FRET peptide cleavage, 20 min. Potency, µM (highest dose often 57.5 µM), inactives show top-dose activity change, negative = active. 340,000 compounds, 1.9% hits; active means well fitted falling curve with a large enough effect; inconclusive means small, poorly fitted or top-dose-only effect; inactive means no such curve, though single readings can be large or run the other way; further: potency means the concentration at half of the fitted maximal effect; the source files actives as falling curves though it sought activators and does not explain the sign; nearly all actives have a fitted effect of over 65% in size
Target sequence (P80244 whole entry, looked up): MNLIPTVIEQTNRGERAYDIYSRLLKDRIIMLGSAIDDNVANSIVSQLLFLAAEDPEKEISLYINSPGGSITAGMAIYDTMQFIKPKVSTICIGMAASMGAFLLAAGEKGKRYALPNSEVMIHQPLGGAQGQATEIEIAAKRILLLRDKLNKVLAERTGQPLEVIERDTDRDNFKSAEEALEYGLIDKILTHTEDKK
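FRET quenching reversal measured ClpP activation: 10 microg/mL B. subtilis ClpP at pH 8 with the FRET-FV decapeptide, read at 430 nm after 320 nm excitation. The 20-min minus 0-min signal was scaled between DMSO/no-enzyme wells and ADEP (5.8 microM final).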
Sfp inh: qHTS Assay for Inhibitors of Bacillus subtilis Sfp phosphopantetheinyl transferase (PPTase); AID 1490, 2009; Biochemical Sfp PPTase activity, qHTS; Potency, µM, inactives show largest response in the series, negative = inhibition, hits mostly inhibitors; 310,000 compounds, 3.5% hits; 4'-phosphopantetheinyl transferase ffp (Bacillus subtilis), Q9F4F7;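 further: the enzyme is Sfp with the accession as filed and its product quenches rhodamine fluorescence; potency means the concentration at half of the fitted maximal effect; 0% = enzyme reaction without inhibitor and -100% = no enzyme wells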
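Step 1, compound plus 15 nM Sfp-PPTase, 15 min, room temperature. Step 2, add rhodamine-CoA (5 uM) and BHQ-2-YbbR (12.5 uM). Step 3, read 525/598 nm fluorescence at 0 and 30 min.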
uPA surface inh: qHTS for Inhibitors of Cell Surface uPA Generation; cell surface uPA generation assay, qHTS; Potency, µM (titrated, usually from 38.3 µM), for the others: at the top dose activity change, negative = inhibition, usual class: inhibitors; 330,000 compounds, 0.31% hits; AID 540303, 2011; active means well fitted inhibition curve with a large enough effect; inconclusive means small, poorly fitted or top-dose-only effect; inactive means no such curve, though single readings can be large or run the other way; tested in mouse RAW 264.7 cells; further: potency means the concentration at half of the fitted maximal effect; on the % scale 0 is the no-effect control and ±100 the full control effect; nearly all actives have a fitted effect of over 55% in size
TCR act: Activators of T cell receptors: qHTS campaign; primary human leukocytes, anti-CD3, IL-2 HTRF, 48 h; AID 504894, 2011; 330,000 tested, under 10 active; Potency, µM (doses to about 9.22 µM), for the others: at the highest dose activation of IL-2 secretion, usual class: activators; further: % of control where 0% means no effect
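TCR engagement came from a-CD3 beads alone, with compounds added to primary human leukocytes for 48 hr. Secreted IL-2 bridged europium cryptate- and d2-labelled anti-IL-2 antibodies, giving FRET emission at 665nm after 320nm excitation.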
The depositor's hits bear a star; ? = inconclusive; . = no result given; [ ] = remark or other dose. Unless noted, the call rests on the fitted dose curve; in most records, active means well fitted curve in the direction sought with a large enough effect; inconclusive means small, poorly fitted or top-dose-only effect, or another doubt; inactive means no such curve, though single readings can be large; an effect the other way counts as inactive or inconclusive.

SMILES	ClpP mod	Sfp inh	uPA surface inh	TCR act
CCS(=O)(=O)Nc1c(C(=O)O)[nH]c2ccccc12	22µM*	5%	5%	1%
O=C(OCc1cc(=O)n2nc(-c3cccs3)sc2n1)c1ccc(Cl)cc1	-12%	.	.	.
COc1cc(-c2nnc(-c3ccccc3)o2)cc(OC)c1OC	?	16%	-3%	-1%[46.1 µM]
Cc1ccc(S(=O)(=O)Nc2nc3ccccc3nc2NCc2ccco2)cc1C	28µM*	3%	4%	-12%
CCCCC1=CC2=C(c3ccco3)C(=O)C(C)(OC(=O)c3ccc(OC)cc3)C(=O)C2=CN1CCCCO (stereo not drawn)	-4%	?	6%	-8%
CN(C)C(=O)c1c(-c2ccccc2)oc2ccc(O)cc12	20µM*	-7%	0%	-2%
CC1(C)Cc2c(C#N)c(NC3CCCCC3)nc(-c3ccco3)c2CO1	.	3.5µM*	.	.
N#CC1=C(Nc2ccccc2Cl)SC2(CCCC2)NC1=O	-2%	.	.	.
COc1ccc(C(=O)CC(C(=O)O)c2ccc(OC)c(OC)c2)cc1OC (stereo not drawn)	-3%	.	.	.
CC(=O)c1cc(NC(=O)c2ccc([N+](=O)[O-])cc2)c(=O)oc1C	.	16µM*	-6%	-3%
COc1ccc(-c2nc(C#N)c(N3CCCCC3)o2)cc1	-2%	-20%	6%	1%
Cc1ccc(C(=O)CSc2nsc(C)c2C#N)cc1	-2%	20µM*	-2%	0%
CCOC(=O)c1sc2nc(N3CCOCC3)c3c(c2c1N)CCCC3	32µM*	7%	2%	-6%
COCCNc1nc(CSc2ccccc2)nc2sc(C)c(C)c12	28µM*	-10%	6%	1%[46.1 µM]
CC(C)C1C(c2ccccc2)NC(c2ccccc2)CC1(O)c1ccc(F)cc1 (stereo not drawn)	-1%	56µM*	-19%	11%
Cc1ccc(S(=O)(=O)N2CCN(C(=O)COC(=O)C3CCC3)CC2)c(C)c1	25µM*	.	4%	6%
CC(Nc1cc(N2CCNCC2)ccc1[N+](=O)[O-])c1ccccc1 (stereo not drawn)	28µM*	-13%	3%	-9%[46.1 µM]
O=[N+]([O-])c1cccc(COc2ccccc2CN2CCCC2)c1	0%	.	-11%	-1%
Cc1cc(C(=O)N/N=C/c2ccc(O)c([N+](=O)[O-])c2)n[nH]1	1%	7%	10%	-2%[46.1 µM]
CCC(C)(C)c1ccc(OCCCC[n+]2ccccc2)c(C(C)(C)CC)c1	1%	50µM*	11µM*	-1%
CCOC(=O)c1nc(Nc2ccc(C(=O)OC(C)C)cc2)c2ccccc2n1	35%	.	.	.
CC(=O)Nc1ccc(NS(=O)(=O)c2c(C(=O)N3CCC(C)CC3)c(C)n(C)c2C)cc1	-3%	.	.	.
O=C(NCCN1CCOCC1)c1c[nH]c2ccc(S(=O)(=O)N3CCOCC3)cc2c1=O	32µM*	10%	-1%	1%
Cn1c(COc2ccccc2O)[n+](C)c2ccccc21	-2%	18%	5%	0%
COc1cccc(CC(=O)OC(C)C(=O)Nc2ccc(Cl)cn2)c1 (stereo not drawn)	-7%	.	4%	-1%
SMILES	ClpP mod	Sfp inh	uPA surface inh	TCR act
Cc1cc(C)c(C#N)c(SCc2ccccc2)n1	-2%	?	-3%	-19%[46.1 µM]
CCc1nnc(N/N=C/c2ccccc2Cl)n1N	77%	-24%	-26%	.
O=C(CSc1ccc(-c2nc3ccccc3[nH]2)cn1)N1CCN(C(=O)c2ccco2)CC1	32µM*	-4%	.	.
Cc1ccccc1Nc1nc(NCc2ccco2)c2ccccc2n1	.	?	?	6%
CCOC(=O)c1c(NC(=O)c2ccoc2C)sc2c1CCC2	35µM*	25µM*	.	3%
CCCc1nn(C)c2c(=O)[nH]c(-c3ccccc3OCC)nc12	20µM*	6%	1%	2%[46.1 µM]
CCOCCc1nnc(NC(=O)C(=O)c2cc(C)n(-c3cccc(C)c3)c2C)s1	-1%	.	.	.
CC(C)(C)n1nnnc1C(c1ccccc1)N1CCN(c2ccccc2)CC1 (stereo not drawn)	-2%	.	.	.
CCN(CC)C(=O)CSc1nc(-c2cccs2)cc(-c2cccs2)c1C#N	25µM*	7.9µM*	-9%	0%[46.1 µM]
Cc1nc2nc(Cc3ccccc3)nn2c(C)c1Cl	-6%	7%	.	2%
Cn1nnnc1Sc1ncnc2scc(-c3cccc(Br)c3)c12	.	.	8.9µM*	1%
COc1ccc(OC)c(CCNC(=O)CCCn2c(=O)c3cccn3c3ccccc32)c1	0%	.	.	.
CC(=O)Nc1nc(C)c(-c2csc(Nc3cccc(C(C)=O)c3)n2)s1	-2%	-9%	11µM*	3%
C=CCN(C(=O)CSc1nc2c(sc3ccccc32)c(=O)n1CCN(CC)CC)c1ccccc1	-4%	50µM*	-2%	-4%
Cc1nc2sc(C(c3ccco3)N3CCN(C(c4ccccc4)c4ccccc4)CC3)c(O)n2n1 (stereo not drawn)	0%	7.9µM*	?	-2%
CCOC(=O)c1nn(-c2ccc(F)cc2)c(=O)c2c(N)scc12	.	50µM*	7%	-7%
FC(F)(F)c1cc(-c2ccccc2)nc(NC2CCCC2)n1	32µM*	8%	5%	5%
CC(C)(C)C(=O)Nc1cc2nn(-c3ccccc3)nc2cc1Cl	28µM*	2%	-13%	6%
CCOC(=O)CSC1=C(C#N)C(=O)NC(c2ccc(OC)cc2)S1 (stereo not drawn)	0%	45µM*	-1%	.
CCSc1nc2c(c(-c3ccc(C)o3)c1C#N)CCCC2	?	?	-2%	-13%[46.1 µM]
COc1ccc(S(=O)(=O)c2c(Nc3c(C)cccc3C)sc(C(=O)c3ccc4c(c3)OCO4)c2N)cc1	-23%	.	.	.
CCc1c2c(nc3ccc(OC)cc13)-c1nc3ccccc3c(=O)n1C2	.	6%	.	.
CCNC(=O)C1(C)CCCN(Cc2cc3ccccc3o2)C1 (stereo not drawn)	0%	.	.	.
COc1ccc(/C=C2\N=C(c3ccc(C)cc3)OC2=O)cc1	25µM*	17%	0%	.
CC(C)c1cccc(C(C)C)c1NC(=O)CNCC(O)c1ccccc1 (stereo not drawn)	0%	-13%	-6%	15%
SMILES	ClpP mod	Sfp inh	uPA surface inh	TCR act
Cc1cccc(-c2nsc(SCC(=O)Nc3nccs3)n2)c1	0%	50µM*	2%	1%
N#Cc1cc(-c2cccc(Cl)c2)c[nH]c1=O	22µM*	8%	0%	1%
CC(=O)N1CCN(c2ccc(NCc3ccccc3)cc2)CC1	-1%	45µM*	-6%	4%
CCOC(=O)c1c(Nc2cccc(C)c2)nnc(-c2ccccc2)c1-c1ccccc1	-4%	.	.	.
COCC(=O)Nc1sc2c(c1C(=O)OC)CCCC2	-20%	-7%	2%	-3%[46.1 µM]
COCCCNC(=O)CC(NS(=O)(=O)c1ccc(OC)cc1)c1ccc(OC)cc1 (stereo not drawn)	22µM*	0%	8%	3%
